Sampled rows, rich in hits. Any-hit rate of the full collection: about 5.7%.
DAX1 inh-1 = DAX1 (NR0B1) inhibition, primary screen; 1.1% of 370,000 active; HEK293T StAR-luciferase reporter, SF-1/DAX-1 repression relief; inhibition, % at 6.8 µM;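 active = inhibition above the mean over all tested compounds plus 3 SD, cut at about 3.6% in these data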;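 note: 0% = DAX-1 cells with DMSO and 100% = cells lacking DAX-1 with DMSO; higher inhibition means more luminescence from relief of DAX-1 repression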
hcDAF12 agonist = H. contortus DAF-12 activation, primary screen; HEK293 hcDAF-12 lit1-tk-luc reporter, luminescence; 0% DMSO, 100% Δ7-dafachronic acid; 1.4% of 370,000 active; activation, % at 6.8 µM;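 active = activation above the mean of all tested compounds plus 3 SD, cut at about 5.5% in these data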;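 note: 100% = response to 3 µM Δ7-dafachronic acid high control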
DAX1 inh-2 = inhibits human nuclear receptor DAX1 | P51843 | HEK293 Gal4-DAX1 luciferase reporter, luminescence | inhibition, % at 6.75 µM | 0.99% of 340,000 active | AID 504766;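 active = inhibition above the mean over all tested compounds plus 3 SD, cut at about 4.2% in these data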;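 note: 0% = DAX1-transfected cells with DMSO and 100% = empty-vector control cells with DMSO; inhibition shows as a rise in luminescence from relieved DAX1 repression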
Target sequence (P51843 207-470 limits assumed): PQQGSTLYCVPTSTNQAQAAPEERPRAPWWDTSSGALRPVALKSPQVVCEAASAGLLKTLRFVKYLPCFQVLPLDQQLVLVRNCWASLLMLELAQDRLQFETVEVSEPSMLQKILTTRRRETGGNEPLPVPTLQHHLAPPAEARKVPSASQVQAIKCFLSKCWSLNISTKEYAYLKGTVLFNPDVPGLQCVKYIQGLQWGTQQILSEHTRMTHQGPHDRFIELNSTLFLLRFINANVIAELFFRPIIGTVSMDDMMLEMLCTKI
AHR activator = human AHR activation | P35869 | AHR-responsive luciferase reporter cells, luminescence | activation, % at 5 µM | 2.5% of 320,000 active | AID 2796; in the data active = activation above about 47%;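 note: 0% = vehicle wells and 100% = reference agonist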
hgDAF-12 ag = hgDAF-12 agonism, primary luciferase screen | HEK293 GAL4-hgDAF12 UAS-luciferase reporter, agonist luminescence; normalized to butyrate control | activation, % at 6.8 µM | 1.8% of 370,000 active | AID 687014;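 active = activation above a cutoff set at the mean of all screened compounds plus 3 SD, cut at about 10% in these data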;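 note: 0% = DMSO wells and 100% = sodium butyrate wells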
ssDAF12 agonist = activators of S. stercoralis DAF-12 nuclear receptor | HEK293 ssDAF-12/GRIP1 lit1-tk-luc reporter, luminescence; % of 3 µM dafachronic acid response | activation, % at 6.8 µM | 1% of 370,000 active | AID 652126;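 active = activation above the mean over all tested compounds plus 3 SD, cut at about 0.9% in these data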;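 note: 0% = DMSO-only wells and 100% = 3 µM delta7-dafachronic acid wells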
Active calls of the source: *; . = no result given.

SMILES	DAX1 inh-1	hcDAF12 agonist	DAX1 inh-2	AHR activator	hgDAF-12 ag	ssDAF12 agonist
COc1ccccc1CNC(=O)CN1C(=O)c2ccccc2S1(=O)=O	0.3	2.7	4.5*	-2.3	1.2	-0.9
O=C(CNc1nnnn1-c1ccccc1)N1CCCC1	0.1	2.6	.	.	-2.0	-0.9
COc1ccc(CNS(=O)(=O)/C=C/c2ccc(OC)cc2CNC(=O)OC(C)(C)C)cc1	-1.1	-3.8	.	.	-0.1	-1.4
COc1ccccc1C1C(C(N)=O)=C(C)Nc2ncnn21 (stereo not drawn)	0.2	0.2	6.7*	1.8	1.3	-1.4
Cc1cc(C)n2nc(SCc3ccccc3F)nc2n1	0.4	-0.8	0.3	-1.2	-1.8	-1.1
COc1ccc(CC(=O)Nc2ccc(-c3nc4cc(C)ccc4o3)c(O)c2)cc1OC	1.2	1.0	-0.2	-8.3	2.6	-1.2
COc1ccccc1-c1cc2ccccc2[nH]1	0.9	4.4	1.5	64.1*	8.8	0.2
Cc1ccc([N+](=O)[O-])cc1S(=O)(=O)N1CCN(C)CC1	-0.4	-0.4	6.3*	1.5	-0.3	-1.2
Cc1ccc(C)c(NC(=O)CSc2nnc(C3CCCCC3)o2)c1	-0.3	-0.8	0.2	0.9	-2.2	-1.7
COc1ccc(Cl)cc1C(=O)Nc1ccc(NC(C)=O)cc1	0.8	-0.5	0.8	15.2	-0.1	-1.4
COc1ccc(/C=C2\SC(=O)N(CCNC(=O)C3CSC4(C)CCC(=O)N34)C2=O)cc1 (stereo not drawn)	1.3	1.4	-0.5	-0.8	3.5	0.7
CCOc1ccccc1NC(=O)c1c(Br)cnn1C	-0.6	0.0	1.1	59.0*	3.8	-1.0
O=[N+]([O-])c1cccc(N=NNc2cccc([N+](=O)[O-])c2)c1	0.8	-1.0	0.5	.	-0.4	-1.1
Cc1ccc(NC(=O)NNC(=O)c2cccs2)cc1	0.7	5.8*	0.2	0.4	6.9	-0.7
C(=N\Nc1nc(-c2ccccc2)cs1)/c1ccncc1	0.7	0.3	1.9	60.5*	0.4	-0.6
COc1ccc(/C(C)=N\NC(=O)c2ccc3c(c2)OCO3)cc1OC	1.4	0.9	.	14.5	6.2	-1.2
CCc1ccc(-c2cn3nc(C)c(C)nc3n2)cc1	-2.0	-0.7	-2.5	0.1	-7.8	-2.5
COc1ccc(S(=O)(=O)NC(C)C(=O)NCc2ccncc2)cc1OC (stereo not drawn)	0.0	0.2	5.8*	-0.9	0.7	-1.2
Cc1cccc(NC(=O)c2cc(N3CCOCC3)nc3ccccc23)c1	0.0	3.0	0.4	21.5	-2.4	-0.1
O=c1[nH]c(/C=C/c2cccc3ccccc23)nc2ccccc12	-0.6	-0.1	0.6	55.8*	1.1	-0.5
COc1ccccc1N1CCN(CCOc2c(OC)cccc2OC)CC1	-0.1	-1.0	4.6*	16.1	-2.7	-1.4
Cc1ccc(S(=O)(=O)NCC(=O)Nc2cccc([N+](=O)[O-])c2)cc1	-0.5	5.3	-0.1	13.5	1.1	1.7*
C/C(=N/NC(=O)c1ccco1)c1cccc(NC(=O)c2ccc(C)s2)c1	2.2	5.0	2.2	21.0	12.0*	-0.3
Cc1cc(NC(=O)c2cc(-c3ccccn3)nc3c(Cl)cccc23)no1	-0.3	0.4	0.1	22.9	-0.3	-0.3
CC(C)c1ccc(C(=O)NN2C(=O)C3CCCCC3C2=O)cc1 (stereo not drawn)	3.8*	5.5	2.1	7.6	10.8*	-1.1
SMILES	DAX1 inh-1	hcDAF12 agonist	DAX1 inh-2	AHR activator	hgDAF-12 ag	ssDAF12 agonist
Cc1cccc2c(N)c3c(nc12)N(C)CC3	0.4	-0.8	-1.1	13.1	-0.9	-0.2
CC1C/C(=N/NC(=O)c2ccc(CSc3nc4ccccc4[nH]3)cc2)CC(C)(C)C1 (stereo not drawn)	-0.9	-1.1	-1.3	1.0	5.0	-1.3
Cc1cccc(-c2nsc(SCC(=O)N3CCCC3)n2)c1	2.6	1.9	2.0	-15.4	12.8*	-0.2
CCN(CC)c1ccc(-c2nc3cnccn3c2NC2CCCC2)cc1	0.4	-0.4	-1.1	68.9*	1.5	-1.0
CCc1ccc(C(=O)Nn2c(C)nc3ccccc3c2=O)cc1	-0.3	2.8	2.4	20.1	-1.8	1.0*
Cc1cc(Br)cn2c(Cc3ccsc3)c(-c3cccc(Br)c3)nc12	0.3	1.4	.	.	0.2	0.2

Source: PubChem BioAssay
